# Data as given in PubChem BioAssay (Tox21).
# Several values for one entry are separate records, joined by “and”; a condition that tells them apart may be missing. Equal values may be shown once. Results filed as inconclusive are left out. A call without a number means that no potency is given here. The source holds several records for some structures; these can differ, active in one and inactive in another. Activity calls are given as the source filed them. Unless noted, the call rests on the fitted dose curve; in most records, active means well fitted curve in the direction sought with a large enough effect in the repeat runs; inconclusive means weak or mixed curves; inactive means no such curve, though single readings can be large; an effect the other way counts as inactive or inconclusive.
# Columns and labels:
# [1] = molecular target: Thyrotropin receptor (Homo sapiens) (UniProt P16473); assay: qHTS assay to identify small molecule agonists of the thyroid stimulating hormone receptor (TSHR) signaling pathway (AID 1224843; calls by dose curve; further: nearly all actives have a fitted effect of over 45% in size)
# Method in brief: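 Using 15 concentrations per compound in triplicate, cAMP production was monitored in TSHR-HEK293 cells after 30 min compound incubation at RT; HTRF reagents followed, with fluorescence intensity recorded after 1 h.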
# [2] = qHTS assay to identify small molecule agonists of the hypoxia (HIF-1) signaling pathway - cell viability counter screen (AID 1224844; calls by dose curve; further: nearly all actives have a fitted effect of over 50% in size)
# Method in brief: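 Same wells as the HIF-1 reporter screen; ME-180 cells carrying HRE-bla, 17 hr treatment at 37C; CellTiter-Glo luminescence read after 30 min at room temperature.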
# [3] = qHTS assay to identify small molecule agonists of the hypoxia (HIF-1) signaling pathway (AID 1224846; active means well fitted activation curve with a large enough effect in the signal ratio in the repeat runs, not every such curve was filed as active; the % refers to the signal ratio)
# Method in brief: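 In ME-180 cells bearing an HRE-bla construct, 17 h treatment with DMSO-dissolved compounds at 37C was followed by CCF4-AM loading to quantify reporter induction.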
# [4] = qHTS assay to identify small molecule agonists of H2AX - cell viability counter screen (AID 1224847; calls by dose curve; further: top concentration of the series differs between compounds; nearly all actives have a fitted effect of over 30% in size)
# Method in brief: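 Wild-type CHO-K1 cells (10% FBS medium) were plated overnight at 37C, exposed to compounds at 15 concentrations for 3 hr at 37C (0.76% DMSO final), and viability was read as CellTiter-Glo luminescence after 30 min at room temperature.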
# [5] = qHTS assay to identify small molecule agonists of the estrogen related receptor (ERR) signaling pathway from Tox21 library (AID 1224849; calls by dose curve; further: nearly all actives have a fitted effect of over 15% in size); conditions: ERR reporter cell line, ONE-Glo luciferase, 18 h; at 92.4 µM (top of the series) unless noted
# Method in brief: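 Reporter cells (ERR, NTP source) treated with Tox21 10K compounds 18 h, 37 C. Readout: ONE-Glo luminescence, 30 min RT.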
# [6] = qHTS RealTime-Glo MT Cell Viability Assay in HepG2 cells - 24 hour (AID 1224867); further: nearly all actives have a fitted effect of over 50% in size
# Method in brief: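 Real-time, nonlytic viability: 600 HepG2 cells/well mixed with NanoLuc enzyme plus prosubstrate; 5 h settle, compound (DMSO) added by pintool; luminescence monitored over 40 h at 37 C.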
# [7] = qHTS RealTime-Glo MT Cell Viability Assay in HEK293 cells - 32 hour (AID 1224868); further: nearly all actives have a fitted effect of over 50% in size; further: potency means the concentration at half of the fitted maximal effect
# Method in brief: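 Cells + reagent dispensed (600 cells/well, HEK293) → 5 h at 37 C/5% CO2 → 23 nL compound in DMSO pinned → 40 h at 37 C → luminescence read at 0, 8, 16, 24, 32, 40 h.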
# [8] = A CellTox Green Cytotoxicity Assay to monitor cytotoxicity in HEK293 cells - 0 hour (AID 1224869); further: nearly all actives have a fitted effect of over 50% in size
# Method in brief: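 Homogeneous no-lysis format: HEK293 cell suspension mixed with CellTox Green reagent, seeded, incubated 5 h at 37 C/5% CO2, then dosed by pintool with compound in DMSO.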
# [9] = qHTS assay to identify small molecule agonists of H2AX (AID 1224845; active means well fitted activation curve with a large enough effect in the signal ratio in the repeat runs, not every such curve was filed as active; the % refers to the signal ratio)
# Method in brief: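 Wild-type CHO-K1 cells plated overnight, then exposed 3 hr at 37C to compounds at 15 concentrations (0.76% DMSO). Lysed, then HTRF anti-pH2AX(S139)-cryptate/anti-H2AX-d2 detection after 24 hr at room temperature; emissions 665 and 620 nm.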
# [10] = qHTS assay to identify small molecule antagonists of the estrogen related receptor (ERR) signaling pathway from Tox21 library (AID 1224848); further: nearly all actives have a fitted effect of over 50% in size
# Method in brief: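 Tox21 10K compounds in DMSO tested for ERR pathway antagonism in NTP's ERR cell line; 18 h, 37 C exposure; ONE-Glo luminescence.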
# Thyrotropin receptor (Homo sapiens), sequence (P16473 whole entry, looked up): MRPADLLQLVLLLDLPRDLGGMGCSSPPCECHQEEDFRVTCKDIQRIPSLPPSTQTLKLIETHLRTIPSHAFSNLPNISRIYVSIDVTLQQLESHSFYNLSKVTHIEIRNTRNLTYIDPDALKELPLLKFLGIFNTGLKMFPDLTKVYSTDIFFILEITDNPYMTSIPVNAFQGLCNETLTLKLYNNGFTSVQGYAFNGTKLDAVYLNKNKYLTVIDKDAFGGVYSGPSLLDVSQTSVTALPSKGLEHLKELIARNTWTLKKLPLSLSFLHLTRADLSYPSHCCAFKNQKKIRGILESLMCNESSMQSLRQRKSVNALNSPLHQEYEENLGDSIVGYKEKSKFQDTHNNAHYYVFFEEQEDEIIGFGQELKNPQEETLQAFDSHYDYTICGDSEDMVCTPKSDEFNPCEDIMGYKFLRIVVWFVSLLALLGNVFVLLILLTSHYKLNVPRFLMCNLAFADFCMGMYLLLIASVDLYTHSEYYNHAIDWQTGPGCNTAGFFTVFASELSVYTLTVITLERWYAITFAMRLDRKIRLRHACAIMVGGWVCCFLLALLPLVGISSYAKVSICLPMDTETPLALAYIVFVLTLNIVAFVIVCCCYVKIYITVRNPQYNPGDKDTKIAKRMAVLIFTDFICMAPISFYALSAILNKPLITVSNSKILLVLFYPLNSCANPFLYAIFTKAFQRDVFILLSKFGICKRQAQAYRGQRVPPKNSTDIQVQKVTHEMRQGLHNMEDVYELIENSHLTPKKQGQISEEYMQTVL
SMILES,Potency [1],Potency [2],outcome [3],Potency [4],"activity change, positive = activation [5]",Potency [6],Potency [7],Potency [8],outcome [9],Potency [10]
Cc1cc(O)cc2c1O[C@](C)(CCC[C@H](C)CCC[C@H](C)CCCC(C)C)CC2,inactive,inactive,inactive,inactive,6.7% [at 42.5 µM] (inactive),inactive,inactive,inactive,,
CCN1CCC[C@H]1CNC(=O)c1c(O)c(Cl)cc(Cl)c1OC,inactive,inactive,,inactive,,inactive,inactive,inactive,inactive,
Oc1ccc(C2CNCCc3c2cc(O)c(O)c3Cl)cc1 (configuration not stated),inactive,inactive,inactive,inactive,,inactive,inactive,inactive,,
CC(C(=O)O)c1ccc(CC2CCCC2=O)cc1 (configuration not stated),inactive,inactive,,inactive,,inactive,inactive,inactive,inactive,
N=c1nc(N2CCCCC2)cc(N)n1O,inactive,inactive,,inactive,,inactive,inactive,inactive,inactive,
CN1CCC(=C2c3ccccc3CC(=O)c3sccc32)CC1,inactive,inactive,,inactive,,inactive,inactive,inactive,inactive,
Nc1nc2c(ncn2COC(CO)CO)c(=O)[nH]1,inactive,inactive,,inactive,,,,inactive,inactive,
O=C(O)c1ccccc1OP(=O)(O)O,inactive,inactive,,inactive,,inactive,inactive,inactive,inactive,inactive
CCOC(=O)Nc1ccc(NCc2ccc(F)cc2)nc1N,inactive,inactive,,inactive,-17.8% [at 42.5 µM] (inactive),,,inactive,inactive,
CCOC(=O)CCC(C)=O,,inactive,inactive,inactive,4.77% (inactive),inactive,inactive,,inactive,inactive
O=C1CCCC(=O)C1,,inactive,inactive,inactive,-12.9% (inactive),inactive,inactive,,inactive,inactive
CC(=O)OCC(=O)[C@@]1(O)CC[C@H]2[C@@H]3CCC4=CC(=O)CC[C@]4(C)[C@H]3C(=O)C[C@@]21C,,inactive,,inactive,,inactive,inactive,inactive,inactive,
CCCCCOC(=O)CCCCC,,inactive,inactive,inactive,0.374% (inactive),inactive,,inactive,inactive,inactive
CN(C(=O)c1c(O)c2ccccc2n(C)c1=O)c1ccccc1,,inactive,inactive,inactive,0.397% [at 42.5 µM] (inactive),inactive,inactive,,inactive,inactive
CCSC(=O)N(CC(C)C)CC(C)C,,inactive,inactive,inactive,3.6% (inactive),inactive,,inactive,inactive,inactive
CN1CCN(c2cc3c(cc2F)c(=O)c(C(=O)O)cn3-c2ccc(F)cc2)CC1,,inactive,inactive,inactive,-10.8% [at 42.5 µM] (inactive),inactive,inactive,inactive,inactive,inactive
NS(=O)(=O)c1cc2c(cc1Cl)NC(C1CC3C=CC1C3)NS2(=O)=O (configuration not stated),,inactive,,inactive,,inactive,inactive,inactive,inactive,
COC(=O)c1ccc(C)cc1C1=NC(C)(C(C)C)C(=O)N1 (configuration not stated),,inactive,inactive,inactive,4.81% (inactive),inactive,inactive,,inactive,inactive
CC(C)(C)c1ccc(O)c(O)c1,,inactive,,inactive,,,,,,
O=[N+]([O-])c1ccc(F)cc1F,,inactive,inactive,inactive,3.35% (inactive),,inactive,,inactive,inactive
CCOC(=O)c1ccc(C)cc1,,inactive,inactive,inactive,4.47% (inactive),inactive,inactive,inactive,inactive,inactive
NC(CSCC(=O)O)C(=O)O (configuration not stated),,inactive,inactive,inactive,5.41% [at 42.5 µM] (inactive),inactive,inactive,,inactive,inactive

SMILES,Potency [1],Potency [2],outcome [3],Potency [4],"activity change, positive = activation [5]",Potency [6],Potency [7],Potency [8],outcome [9],Potency [10]
CC(=O)CC(C)(C)C1CCCCC1,,inactive,inactive,inactive,0.591% (inactive),inactive,inactive,inactive,inactive,inactive
C[N+](C)(C)CCCCCC[N+](C)(C)C,,inactive,,inactive,,inactive,,inactive,inactive,
NC(=O)c1ccc(N)cc1,,inactive,inactive,inactive,8.51% (inactive),inactive,inactive,inactive,inactive,inactive
Cc1nc2c([nH]1)c(=O)n(C)c(=O)n2Cc1ccco1,,inactive,inactive,inactive,,inactive,inactive,inactive,inactive,
COc1ccc2c(c1)CCCC2=O,,inactive,inactive,inactive,4.85% [at 42.5 µM] (inactive),,inactive,inactive,inactive,inactive
N=C(N)c1ccc2cc(OC(=O)c3ccc(N=C(N)N)cc3)ccc2c1,,inactive,inactive,inactive,0.274% [at 42.5 µM] (inactive),inactive,,inactive,inactive,inactive
CC(C[N+](C)(C)C)OC(N)=O (configuration not stated),,inactive,,inactive,3.25% [at 42.5 µM] (inactive),,inactive,inactive,inactive,inactive
FC(F)OC(Cl)C(F)(F)F (configuration not stated),,inactive,inactive,inactive,8.92% (inactive),,inactive,inactive,inactive,inactive
CC/C=C\CC/C=C/CO,,inactive,inactive,inactive,5.28% (inactive),inactive,inactive,inactive,inactive,inactive
CCCCOCCOCCOCc1cc2c(cc1CCC)OCO2,,inactive,inactive,inactive,,inactive,inactive,inactive,inactive,
O=c1cc(-c2ccccc2)oc2ccccc12,,inactive,inactive,,,,15.5 µM (active) and 6.88 µM (active),inactive,,
COCCCOCCCOC,inactive,,inactive,inactive,,inactive,,inactive,inactive,
CCCCCCOC(=O)CCCCC(=O)OCCCCCC,,inactive,inactive,inactive,5.81% (inactive),inactive,inactive,inactive,inactive,inactive
OC(CCN1CCCCC1)(c1ccccc1)C1CC2C=CC1C2 (configuration not stated),,inactive,inactive,inactive,,inactive,inactive,inactive,inactive,
O=C(O)CNC(=O)c1ccc([N+](=O)[O-])cc1,,inactive,inactive,inactive,4.79% (inactive),inactive,inactive,inactive,inactive,
O=Cc1cccc([N+](=O)[O-])c1,,inactive,inactive,inactive,-4.24% (inactive),inactive,inactive,inactive,inactive,inactive
CO[Si](CCCOCC1CO1)(OC)OC (configuration not stated),,inactive,inactive,inactive,,inactive,inactive,,inactive,
O=C1OC(=O)C2CCCCC12 (configuration not stated),,inactive,inactive,inactive,-1.02% (inactive),inactive,inactive,inactive,inactive,inactive
Cc1c(O)cccc1O,,inactive,inactive,inactive,2.02% (inactive),inactive,inactive,,inactive,
COC(=O)c1c(Cl)c(Cl)c(C(=O)OC)c(Cl)c1Cl,,inactive,inactive,,4.6% (inactive) and 15.8% (active),inactive,,inactive,,inactive
CCS(=O)(=O)c1ccc(OC)c(C(=O)OC)c1,,inactive,inactive,inactive,4.43% [at 42.5 µM] (inactive),inactive,inactive,inactive,inactive,inactive
CC(=O)Nc1c(I)cc(I)c(C(=O)O)c1I,,inactive,inactive,inactive,7.03% [at 42.5 µM] (inactive),inactive,inactive,inactive,inactive,
